In general, inhibition refers to the relative decrease from the control value, in per cent.

Active and inactive are the calls of the source.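 How the source made its calls, unless noted: active means fluorescence slope higher than the sample average by over 3 SD (cut at about -0.22 in these data, passing the limit was not always enough); inactive means the rest.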

The values that follow come from PubChem BioAssay.

Assay [1] in a line: inhibitors of TNFa-induced NFkB p65 translocation, primary screen, imaging, HUVEC, MLSMR starter and 10KST1 sets (AID 438;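 active means inhibition above 20% together with a positive visual image hit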;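 further: compound added about 3h40 before a 20 min TNFalpha stimulation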;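 on inhibition: signal is the nuclear over cytoplasmic p65 intensity ratio per well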). Conditions: HUVEC TNFa-induced p65 nuclear translocation; cell count: measured here: nuclei count (cytotoxicity indicator), at 2.08 µM; inhibition: at 2 µM, stronger effect = higher value, 0% TNFa-plus-vehicle, 100% no-TNFa wells.
A short description of assay [2]: inhibitors of mutant huntingtin aggregation, primary screen, imaging, exon1htt(103Q)mCFP cells, high-content imaging (AID 483;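 active means visual image review flags a hit and inhibition of aggregation exceeds 20%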;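 further: compound exposure lasted 3 days before fixation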;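 on nuclei count: percent of the per-plate median nuclei count of sample wells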). Conditions: exon1htt(103Q)mCFP cell line, aggregate imaging, at 2 µM; inhibition of aggregation: stronger effect = higher value; nuclei count: measured here: cell count, toxicity.
Assay [3] in a line: inhibitors of E-selectin induction by TNFa, primary screen, imaging, HUVEC, immunofluorescence, MLSMR starter and 10KST1 sets (AID 487;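 active means visually confirmed hit in the image check and inhibition above 20%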;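 on inhibition: signal is fraction of cell area covered by stained E-selectin grains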;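 on nuclei count: 100% = median nuclei count of all wells on the same plate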). Conditions: HUVEC TNFalpha-induced E-selectin immunofluorescence imaging, at 2 µM; inhibition: stronger effect = higher value; nuclei count: measured here: cell number, toxicity.
Assay [4] deals with Voltage-gated potassium channel subunit beta-2 (Rattus norvegicus) (UniProt P62483). The experiment in a line: KvBeta enzyme negative modulators, primary screen, biochemical, NADPH fluorescence (AID 622).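 Further: slope of raw intensity against log time taken from 70 to 1610 s.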 Conditions: recombinant KvBeta, 4-cyanobenzaldehyde reduction, at 10 µM, stronger effect = higher value.
Chain of Voltage-gated potassium channel subunit beta-2 (Rattus norvegicus) (P62483 whole entry, looked up): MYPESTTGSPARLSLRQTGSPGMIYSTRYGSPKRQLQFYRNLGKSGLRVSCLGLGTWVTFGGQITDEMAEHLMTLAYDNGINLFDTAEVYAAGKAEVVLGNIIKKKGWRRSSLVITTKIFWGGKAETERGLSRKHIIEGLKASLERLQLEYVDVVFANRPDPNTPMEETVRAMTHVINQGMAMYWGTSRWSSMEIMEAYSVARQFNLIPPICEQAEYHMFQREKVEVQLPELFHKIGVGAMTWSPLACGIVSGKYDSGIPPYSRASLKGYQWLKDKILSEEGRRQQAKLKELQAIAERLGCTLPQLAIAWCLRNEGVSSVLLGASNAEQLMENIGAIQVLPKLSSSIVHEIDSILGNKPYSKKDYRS
Assay [5] shares this target. The experiment in a line: KvBeta positive modulators, primary screen, biochemical, NADPH fluorescence (AID 623;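 active means NADPH fluorescence slope more negative than the mean of all samples by about 3 SD, 99.7% confidence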;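 further: fluorescence intensity change per second fitted from 20 to 320 s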). Conditions: Recombinant KvBeta, NADPH fluorescence decrease slope, 10 min; at 10 µM; stronger effect = lower value.
Assay [6] has as its target Alpha-2C adrenergic receptor (Homo sapiens) (UniProt P18825). The experiment in a line: modulators of alpha2C/GIRK thallium flux, primary screen, cell-based, HEK293 alpha2C/GIRK1/2 (AID 624;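 active means fluorescence slope after compound addition differing from the mean of all screened samples at 99.7% confidence, in either direction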;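 further: slope of fluorescence ratio to pre-addition baseline per second over 15 to 24 s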). Conditions: thallium flux BTC fluorescence, at 10 µM, actives lie on both sides.
A short description of assay [7]: inhibitors of Sendai virus-induced IRF3 signaling, primary screen, TLR/RLR signaling modifier project, cell-based, Sendai virus stimulus, luciferase, 10K MLSCN set (AID 602276;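 active means inhibition at or above 50% at 10 µM; inactive means inhibition below 50%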;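 further: firefly luciferase from ISG56 promoter only with Renilla not read in this screen; 0% = Sendai virus plus DMSO and 100% = medium plus DMSO without virus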). Conditions: HEK293 RL24 IRF3 luciferase reporter, at 10 µM, stronger effect = higher value. For orientation: In a reporter assay the amount or activity of a reporter protein is the signal.
Assay [8] in a line: inhibitors of poly I:C-induced TLR3 signaling, primary screen, cell-based, poly I:C stimulus, luciferase, 10K MLSCN set (AID 602277;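 active means inhibition of the reporter signal at or above 50%; inactive means inhibition below 50%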). Conditions: HEK293-TLR3 RL24 IRF3 luciferase reporter, at 10 µM, stronger effect = higher value.

Chain of Alpha-2C adrenergic receptor (Homo sapiens) (P18825 whole entry, looked up): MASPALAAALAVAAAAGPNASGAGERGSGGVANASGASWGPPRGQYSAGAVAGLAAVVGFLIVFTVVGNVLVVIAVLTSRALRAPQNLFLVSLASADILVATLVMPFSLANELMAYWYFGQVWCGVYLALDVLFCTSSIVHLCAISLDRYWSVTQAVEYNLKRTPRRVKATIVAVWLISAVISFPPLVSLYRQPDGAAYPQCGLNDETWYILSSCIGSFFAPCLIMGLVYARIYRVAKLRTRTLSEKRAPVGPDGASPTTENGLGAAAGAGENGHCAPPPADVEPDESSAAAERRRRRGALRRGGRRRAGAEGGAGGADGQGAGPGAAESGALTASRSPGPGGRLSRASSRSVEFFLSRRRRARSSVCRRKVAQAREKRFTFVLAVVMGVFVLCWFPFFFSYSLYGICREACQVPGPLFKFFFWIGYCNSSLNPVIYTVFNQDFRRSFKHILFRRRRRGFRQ

As for `CCOC(=O)N1CCC(NC(=O)c2ccc3c(c2)N(CC)CCS3)CC1`, in assay [1], the cell count was determined as 382. Also, the inhibition in assay [1] was -2.4% (inactive); in assay [3], -62.7% (inactive); in assay [7], 12.8% (inactive); in assay [8] it was 34.1% (inactive). Also, the inhibition of aggregation in assay [2] is -22.2% (inactive). The nuclei count is 70.3% in assay [2] and 114% in assay [3]. Further, in assay [4], the fluorescence slope was -0.0283 (active). Moreover, the NADPH fluorescence slope in assay [5] was -5.8e-06 (inactive). In addition, the slope in assay [6] was 0.00586 (inactive).
As to `Cc1cc(C)c(NC(=O)CSc2nc3c(c(=O)n2C)SC(C)C3)c(C)c1` (centres undefined), the cell count in assay [1] stood at 700. Besides, the inhibition in assay [1] was 2.9% (inactive); in assay [3], -22% (inactive); in assay [7], -19.3% (inactive); in assay [8], -13.4% (inactive). In addition, the inhibition of aggregation in assay [2] was -5.9% (inactive). Also, the nuclei count came to 102% in assay [2] and 120% in assay [3]. Besides, the fluorescence slope in assay [4] was -0.565 (inactive). The NADPH fluorescence slope in assay [5] is -3.2e-05 (inactive). The slope in assay [6] is 0.00653 (inactive).
As for `CCCCn1c(CN2CCN(c3ccc(F)cc3)CC2)nc2c1c(=O)n(C)c(=O)n2C`, in assay [1], the cell count turned out to be 574. Moreover, the inhibition in assay [1] is 14.4% (inactive); in assay [3], -6.8% (inactive); in assay [7] it was 1.37% (inactive); in assay [8], 3.77% (inactive). Also, the inhibition of aggregation in assay [2] was 1.3% (inactive). The values for the nuclei count in assay [2] and in assay [3] were 90.1% and 82.5%, respectively. Also, in assay [4], the fluorescence slope was -0.53 (inactive). Also, the NADPH fluorescence slope in assay [5] is -3.3e-05 (inactive). The slope in assay [6] was 0.00657 (inactive).
As to `CCOC(OCC)P(=O)(C(C)C)C(C)C`, in assay [1], the cell count was 491. Also, the inhibition in assay [1] was 6% (inactive); in assay [3], -53.6% (inactive); in assay [7], 17.5% (inactive); in assay [8] it was 17.3% (inactive). Moreover, the inhibition of aggregation in assay [2] was -0.1% (inactive). The nuclei count worked out at 93.4% in assay [2] and 134% in assay [3]. The fluorescence slope in assay [4] is -0.443 (inactive). In addition, the NADPH fluorescence slope in assay [5] was 4e-05 (inactive). For the same molecule, the slope in assay [6] is 0.00549 (inactive).
Turning to `CCOc1ccc(NC(=O)CCN2CCN(c3ccccc3)CC2)cc1`, the cell count in assay [1] turned out to be 696. The inhibition in assay [1] was -6.4% (inactive); in assay [3], -44.6% (inactive); in assay [7], 20.2% (inactive); in assay [8], 16.6% (inactive). Besides, the inhibition of aggregation in assay [2] is 8.3% (inactive). Also, the nuclei count in assay [2] is 101%; in assay [3], 105%. Further, the fluorescence slope in assay [4] is -0.261 (inactive). Besides, in assay [5], the NADPH fluorescence slope is -1.2e-05 (inactive). Moreover, the slope in assay [6] is 0.00485 (inactive).
For `CCn1c(SCC(=O)Nc2ccc3c(c2)OCO3)nc2c(c1=O)SC(C)C2` (centres undefined), the cell count in assay [1] worked out at 496. In addition, the inhibition in assay [1] is 9.6% (inactive); in assay [3], 15.4% (inactive); in assay [7] it was -0.539% (inactive); in assay [8], 16.9% (inactive). The inhibition of aggregation in assay [2] is 4% (inactive). Besides, the nuclei count in assay [2] was determined as 111%; in assay [3] it was 95.3%. For the same molecule, in assay [4], the fluorescence slope was -0.561 (inactive). The NADPH fluorescence slope in assay [5] was -5e-05 (inactive). Also, in assay [6], the slope is 0.00661 (inactive).
In the case of `Cc1nc2oc3c(NCc4ccccn4)ncnc3c2c2c1COC(C)(C)C2`, the cell count in assay [1] is 366. The inhibition in assay [1] is -2.9% (inactive); in assay [3] it was -75.4% (inactive); in assay [7], 9.92% (inactive); in assay [8], 12.7% (inactive). Moreover, the inhibition of aggregation in assay [2] was 2.7% (inactive). Further, the results for the nuclei count in assay [2] and in assay [3] were 78.1% and 117%, respectively. The fluorescence slope in assay [4] was -0.431 (inactive). For the same molecule, the NADPH fluorescence slope in assay [5] was -4.2e-06 (inactive). In addition, the slope in assay [6] is 0.00661 (inactive).
Consider `CCOc1ccc(C2CC(c3ccccc3C)n3nc(N)nc3N2)cc1` (centres undefined), for which the cell count in assay [1] amounted to 515. Besides, the inhibition is 5% (inactive) in assay [1], -43.7% (inactive) in assay [3], 10.4% (inactive) in assay [7] and 25% (inactive) in assay [8]. Besides, the inhibition of aggregation in assay [2] was 30.8% (inactive). Besides, the nuclei count in assay [2] was found to be 91.1%; in assay [3], 90.1%. For the same molecule, in assay [4], the fluorescence slope is -0.586 (inactive). For the same molecule, the NADPH fluorescence slope in assay [5] is 1.8e-05 (inactive). Besides, the slope in assay [6] was 0.00699 (inactive).
Consider `CCOC(=O)c1c(N)nn(C(=O)C(C)C)c1-c1ccccc1`, for which the cell count in assay [1] amounted to 690. Also, the inhibition in assay [1] is -2.1% (inactive); in assay [3], 4.3% (inactive); in assay [7], -23.8% (inactive); in assay [8], -5.01% (inactive). In assay [2], the inhibition of aggregation was -5.4% (inactive). In addition, the nuclei count in assay [2] amounted to 112%; in assay [3] it was 109%. Moreover, the fluorescence slope in assay [4] was -0.529 (inactive). Besides, in assay [5], the NADPH fluorescence slope is -1.3e-05 (inactive). The slope in assay [6] was 0.00581 (inactive).
As for `CS(=O)(=O)NCc1nnc(SCC(=O)NC2CCCCC2)n1-c1ccc(F)cc1`, the cell count in assay [1] came out at 820. The inhibition in assay [1] is -5.5% (inactive); in assay [3], -5.8% (inactive); in assay [7], 16.2% (inactive); in assay [8], 26.3% (inactive). In addition, in assay [2], the inhibition of aggregation is -0.9% (inactive). Also, the nuclei count in assay [2] was determined as 111%; in assay [3], 128%. The fluorescence slope in assay [4] was -0.388 (inactive). Also, the NADPH fluorescence slope in assay [5] was -5.9e-05 (inactive). Besides, in assay [6], the slope is 0.00498 (inactive).
Regarding `CC(C)(C)n1nnnc1C(c1cccs1)N1CCN(Cc2ccccc2)CC1` (centres undefined), the cell count in assay [1] came to 482. The inhibition in assay [1] was -5.1% (inactive); in assay [3] it was -163% (inactive); in assay [7] it was 15.9% (inactive); in assay [8], 17.6% (inactive). The inhibition of aggregation in assay [2] is 0% (inactive). The results for the nuclei count in assay [2] and in assay [3] were 100% and 230%, respectively. Also, the fluorescence slope in assay [4] is -0.606 (inactive). Also, in assay [5], the NADPH fluorescence slope was -6.2e-06 (inactive). The slope in assay [6] is 0.00586 (inactive).
Regarding `COc1ccc(CCNC(=O)CN(c2ccccc2OC)S(C)(=O)=O)cc1`, the cell count in assay [1] came out at 723. For the same molecule, the inhibition in assay [1] was -3.4% (inactive); in assay [3] it was -41.9% (inactive); in assay [7], 15.7% (inactive); in assay [8] it was 27.5% (inactive). In assay [2], the inhibition of aggregation was 33.6% (inactive). Moreover, the nuclei count in assay [2] worked out at 87.7%; in assay [3] it was 98.4%. The fluorescence slope in assay [4] is -0.427 (inactive). For the same molecule, in assay [5], the NADPH fluorescence slope was -0.000127 (inactive). The slope in assay [6] is 0.00571 (inactive).
`CO/C([O-])=N/c1c[n+](-c2ccc(C)cc2)no1`: the cell count in assay [1] came to 711. Besides, the inhibition is -18.1% (inactive) in assay [1], -3.6% (inactive) in assay [3], -8.44% (inactive) in assay [7] and -40% (inactive) in assay [8]. For the same molecule, the inhibition of aggregation in assay [2] was -9.2% (inactive). The nuclei count amounted to 104% in assay [2] and 113% in assay [3]. In addition, in assay [4], the fluorescence slope was -0.471 (inactive). For the same molecule, the NADPH fluorescence slope in assay [5] was -4.7e-05 (inactive). Also, in assay [6], the slope is 0.00685 (inactive).
`Cc1ccc(-c2nnc3c4ccccc4c(C)nn23)cc1S(=O)(=O)N1CCN(C)CC1`: the cell count in assay [1] was determined as 640. For the same molecule, the inhibition in assay [1] is 7.2% (inactive); in assay [3], 11.3% (inactive); in assay [7], 13.3% (inactive); in assay [8] it was 30.7% (inactive). Further, the inhibition of aggregation in assay [2] was 3.8% (inactive). Further, the nuclei count in assay [2] came to 96.2%; in assay [3] it was 81.2%. In assay [4], the fluorescence slope was -0.592 (inactive). Besides, in assay [5], the NADPH fluorescence slope was -2.9e-05 (inactive). Besides, the slope in assay [6] is 0.00436 (inactive).
